Bioassay records (PubChem)
Rows were chosen to be rich in hits. Some 1.8% of all compounds tested hit in one or more screens of this group.
HEK293 tox = qHTS of GLP-1 Receptor Inverse Agonists: Cytotox Screen; HEK293 cAMP-luciferase reporter cells, luminescence, 24 h; Potency, µM (top dose mostly 38.3 µM), inactives show at the top dose activity change, negative = inhibition, most hits filed as inhibitors; hit rate 0.13% among 410,000; AID 624418, 2012;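 also: loss of luciferase light is scored as toxicity; % is scaled to controls: 0 for no effect and ±100 for the full control effect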
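Cells in DMEM/10% Nu serum/1% pen-strep, 1536-well format. Pre-incubated 12 h, dosed with 23 nL compound, incubated a further 24 h. Luciferase detection, 12 min at room temp, luminescence.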
Tb PGK inh = qHTS Assay to Find Inhibitors of Phosphoglycerate Kinase. Phosphoglycerate kinase, glycosomal (Trypanosoma brucei brucei), P07378. Potency, µM (series often up to 57.5 µM), without a hit: at the highest dose activity change, negative = inhibition, actives largely listed as inhibitors. PGK/GAPDH coupled, Kinase-Glo luminescence, 60 min. hit rate 0.043% among 380,000. AID 602233, 2012; also: % is scaled to controls: 0 for no effect and ±100 for the full control effect; nearly all actives have a fitted effect of over 60% in size
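Luminescent ATP detection (Kinase-Glo Plus) follows a 60-minute room-temperature incubation, with wells lacking PGK as controls. Buffer: 100 mM TEA (pH 7.6), 5 mM MgCl2, 0.01% Tween-20. Coupling enzyme GAPDH (100 nM final) supplies unstable 1,3-BPG in-well.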
Pin1 inh = qHTS Assay to Find Inhibitors of Pin1; Peptidyl-prolyl cis-trans isomerase NIMA-interacting 1 (Homo sapiens), Q13526; Pin1 FP peptide displacement, HiFluor488, 10 min; Potency, µM (top dose mostly 115 µM), without a hit: at the top dose activity, negative = inhibition, usual class: inhibitors; hit rate 0.009% among 390,000; AID 504891, 2011; active = well fitted inhibition curve with a large enough effect in the polarisation, with a control signal flat, not every such curve was filed as active; inconclusive = small, poorly fitted or top-dose-only effect, or effect the other way, or a change in a side signal; inactive = no such curve, though single readings can be large or run the other way; the % refers to the polarisation; also: % is scaled to controls: 0 for no effect and ±100 for the full control effect
Target sequence (Q13526 whole entry, looked up): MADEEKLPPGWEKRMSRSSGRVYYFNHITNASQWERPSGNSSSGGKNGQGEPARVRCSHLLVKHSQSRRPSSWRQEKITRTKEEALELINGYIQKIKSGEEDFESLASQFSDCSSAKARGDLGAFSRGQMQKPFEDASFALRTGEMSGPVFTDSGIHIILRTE
GLP1R inv ag = qHTS of GLP-1 Receptor Inverse Agonists (Inhibition Mode) | Glucagon-like peptide 1 receptor (Homo sapiens), P43220 | HEK293 GLP-1R CRE-luciferase, luminescence, 24 h; GLP-1R form is constitutively active | Potency, µM (series often up to 38.3 µM), for the others: at the highest dose activity change, negative = inhibition, actives largely listed as inhibitors | hit rate 1.6% among 410,000 | AID 624417, 2012; also: % is scaled to controls: 0 for no effect and ±100 for the full control effect; nearly all actives have a fitted effect of over 55% in size
Target sequence (P43220 whole entry, looked up): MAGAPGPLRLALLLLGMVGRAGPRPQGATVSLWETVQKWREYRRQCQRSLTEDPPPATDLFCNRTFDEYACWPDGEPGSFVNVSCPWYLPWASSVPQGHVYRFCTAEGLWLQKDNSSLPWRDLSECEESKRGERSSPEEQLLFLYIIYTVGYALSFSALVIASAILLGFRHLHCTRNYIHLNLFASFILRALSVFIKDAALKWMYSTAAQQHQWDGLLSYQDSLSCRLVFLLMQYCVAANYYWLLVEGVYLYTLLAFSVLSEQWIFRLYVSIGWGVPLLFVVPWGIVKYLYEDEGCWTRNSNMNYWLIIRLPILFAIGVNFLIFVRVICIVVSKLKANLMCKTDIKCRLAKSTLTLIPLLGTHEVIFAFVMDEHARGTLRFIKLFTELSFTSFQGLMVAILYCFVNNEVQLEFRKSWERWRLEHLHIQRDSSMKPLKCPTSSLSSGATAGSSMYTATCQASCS
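HEK293 cells stably co-expressing a cAMP-responsive luciferase reporter and constitutively active GLP-1R were seeded, incubated 12 h, then exposed to compounds for 24 h at 37 C. Luminescence was read 12 min after detection reagent; inverse agonists lower signal.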
Tb PFK inh = qHTS Assay to Find Inhibitors of T. brucei phosphofructokinase | ATP-dependent 6-phosphofructokinase (Trypanosoma brucei brucei), O15648 | T. brucei PFK, ADP-Glo luminescence | Potency, µM (highest dose often 57.5 µM), for inactives: at the top dose activity, negative = inhibition, usual class: inhibitors | hit rate 0.17% among 330,000 | AID 485367, 2010;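 also: 0% = uninhibited 1x PFK enzyme wells and -100% = no-enzyme wells; nearly all actives have a fitted effect of over 60% in size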
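PFK 1.25 nM, F6P 0.5 mM, ATP 0.1 mM, 0.1 M TEA pH 8.0, 5 mM MgCl2, 0.01% Tween20, 0.1% BSA; 45 min RT. ADP-Glo readout. qHTS titration up to 57 uM; curves fitted, compounds curve-classed.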
GLP1R ag = qHTS of GLP-1 Receptor Agonists. Glucagon-like peptide 1 receptor (Homo sapiens), P43220. HEK293 GLP-1R CRE-luciferase, luminescence, 4-6 h; cells express a hypersensitive GLP-1R form. Potency, µM (highest dose often 45.6 µM), inactives show at the highest dose activation, usual class: activators. hit rate 0.007% among 380,000; also: % of control where 0% means no effect
Numbers without * were called inactive; i = inactive; ? = inconclusive; / = no result shown; ! = not active in a repeat; [ ] = another dose, or the depositor's remark. Unless noted, calls follow the shape of the dose curve; as a rule, active = well fitted curve in the direction sought with a large enough effect; inconclusive = small, poorly fitted or top-dose-only effect, or another doubt; inactive = no such curve, though single readings can be large; an effect the other way counts as inactive or inconclusive. Potency is read from the fitted curve at half-maximal effect.

SMILES	HEK293 tox	Tb PGK inh	Pin1 inh	GLP1R inv ag	Tb PFK inh	GLP1R ag
OC(COc1ccc(CNCCc2ccccc2F)cc1)CN1CCCCC1 (stereo not given)	3%	-6%	4%	5µM*	3%	-3%
CCOc1ccc(N(CC(=O)NC2CC3CCC2C3)S(=O)(=O)c2ccc(C)cc2)cc1 (stereo not given)	1%	2%	?	7.9µM*	-6%	-3%
Cc1oc(-c2ccc(C(=O)Nc3cccc(C(F)(F)F)c3)cc2)nc1CSc1ccccc1	-22%	2%	-1%	2.2µM*	/	/
COc1ccc(S(=O)(=O)N(C(=O)c2ccncc2)c2ccc3oc4c(c3c2)CCCC4)cc1	?	i	26%	10µM*	10%	-14%
Cc1cc2c(s1)c1cnn(Cc3cc(F)cc(F)c3)c(=O)c1n2C	/	/	3%	/	/	/
COc1ccccc1NC(=O)CCS(=O)(=O)c1ccc2nc(C)sc2c1	-8%	0%	5%	6%	/	/
COc1ccc(CC(=O)Nc2ccc3nc(Nc4cccc(Cl)c4)cc(C)c3c2)cc1OC	-2%	-7%	11%	?	/	-7%
CCOC(=O)c1cc(NC(=O)c2ccc(F)cc2)c(=O)n2c1oc1ccc(Cl)cc12	-3%	i	-5%	4%	/	-8%
CC(C)(C)OC(=O)N(Cc1ccccc1)Cc1cccc(OCc2cccc(NC(=O)C3CC3)c2)c1	12%	-5%	5%	10µM*	/	0%
CCOc1ccc(N2CC(O)Cn3c2nc2c3c(=O)n(CCCc3ccccc3)c(=O)n2C)cc1 (stereo not given)	-33%	-5%	-12%	5.6µM*	3%	2%
c1ccc2c(c1)ncn2-c1ncnc2sc3c(c12)CCCC3	-29%	4%	-1%	4.5µM*	0%	5%
Cc1ccc(C)c(OCc2cc(C(=O)N3CCN(C4CCCCC4)CC3)no2)c1	3%	-6%	/	?	/	9%
CC1(C(=O)NCc2ccco2)Cc2c(-c3cccc(C(F)(F)F)c3)ccnc2O1 (stereo not given)	?	/	/	2.2µM*	/	16%
C=CC1=C(C(=O)O)N2C(=O)[C@@H](NC(=O)C(N=O)c3csc(N)n3)[C@H]2SC1 (stereo not given in full)	/	/	/	/	/	-3%
CSc1ccccc1C(=O)N(C)Cc1ccccc1	3%	-10%	-4%	-24%	1%	-1%
CCCCCCN(C(=O)CCCCCN1C(=O)NC(c2ccc(-c3ccccc3)cc2)C(C(=O)OCc2ccccc2)=C1C)C(C(=O)NCCCC)c1ccc(-c2ccccc2)cc1 (stereo not given)	/	/	/	/	-11%	/
COc1ccc(S(=O)(=O)N2CCOc3ccccc32)cc1	?	0%	-4%	3.5µM*	2%	-3%
Clc1ccc2c(c1)C(N1CCNCC1)Cc1ccccc1S2 (stereo not given)	-10%	-9%	1%	8.9µM*	-1%	-16%
NNC(=O)c1cccc(COc2ccc3c(c2)CCC3)c1	-9%	-7%	0%	1.1µM*	-4%	-6%
COc1cc2c(c(OC)c1OC)-c1c(cc3c(c1OC)OCO3)C[C@@H](C)[C@](C)(O)C2	/	/	/	/	/	4%
CC1C(=O)C(C)C(c2cc(Cl)ccc2O)NC1c1cc(Cl)ccc1O (stereo not given)	?	-3%	-7%	5.6µM*	2%	-3%
c1ccc(COc2ccc(OCCCN3CCCCC3)cc2)cc1	-8%	3%	-1%	?	3%	1%
N#Cc1nc(Nc2cccc(F)c2)nc(NC2CCCC2)n1	/	/	-9%	/	/	/
OC(c1ccc(F)cc1)c1ncc(-c2ccc(Oc3ccccc3)cc2)[nH]1 (stereo not given)	-11%	/	/	10µM*	/	-6%
COc1ccc2c(c1)/C(=N/N1C(=O)c3ccccc3C1=O)C(=O)N2	/	/	/	/	0%	/
SMILES	HEK293 tox	Tb PGK inh	Pin1 inh	GLP1R inv ag	Tb PFK inh	GLP1R ag
O=C1C(Cc2ccccc2)Nc2ncnc(N3CCCCC3)c2N1Cc1ccc(Cl)cc1 (stereo not given)	0%	-4%	11%	13µM*	2%	4%
O=C(c1ccc(CS(=O)c2ccccc2Cl)o1)N1CCN(c2cccc(C(F)(F)F)c2)CC1 (stereo not given)	-26%	-1%	-2%	?	/	/
Cc1ccc(C2c3[nH]c4ccccc4c3CCN2C(=O)CCc2ccccc2)cc1 (stereo not given)	-4%	7%	-6%	?	/	/
COc1cccc(C(=O)Nc2ccc3nc(SCCOc4ccccc4)sc3c2)c1	-6%	-1%	26%	-6%	/	/
CCOC(=O)c1ccccc1NC1c2ccccc2C(=O)N1c1cc(C)ccn1 (stereo not given)	15%	-2%	2%	13µM*	3%	3%
Cc1ccc(C)c(Cn2c(=O)n(Cc3ccco3)c(=O)c3oc4ccccc4c32)c1	12%	1%	-2%	-3%	/	/
Cc1ccc(C(=O)c2c(C)oc3c2C(=O)C(=O)c2ccccc2-3)cc1	5µM*	-17%	-5%	?	1%	-29%
Cc1cccc(NC(=O)NCCc2c[nH]c3ccccc23)c1	-2%	-1%	?	8.9µM*	-7%	3%
O=c1[nH][nH]c2c(N=Cc3ccccc3O)ccc(F)c12	-21%	16µM*	?	5%	?	-5%
O=[N+]([O-])c1cccc(-c2nc(-c3ccccc3)c(-c3cccs3)[nH]2)c1	7%	4%	2%	-10%	-3%	-26%
CCOC(=O)c1c(NC(=O)c2ccccc2)sc2c1CCc1ccccc1-2	0%	2%	0%	-1%	-11%	3%
CN(C(=O)CSc1nc2ccc(NC(=O)COc3ccc(F)cc3)cc2s1)c1ccccc1	?	/	25%	11µM*	/	/
C/C(=N/OC(=O)c1ccc(C)cc1)c1cccs1	15%	32µM*	-2%	0%	?	-30%
O=C(Nc1ccc([N+](=O)[O-])cc1)C(=O)Nc1cccc(C(=O)O)c1	-15%	?	2%	1.1µM*	-1%	-15%
CC1(C(=O)NCc2cccs2)Cc2c(-c3ccccc3)ccnc2O1 (stereo not given)	?	/	/	4.5µM*	/	8%
